Experiment [1] deals with Mast/stem cell growth factor receptor Kit (Homo sapiens) (UniProt P10721). To be noted: at 1 µM.
Experiment [2] has as its system Mast/stem cell growth factor receptor Kit (Homo sapiens), P10721 [D816V]. The settings on record: at 0.1 µM.
The test system is the same in experiment [3]. The settings on record: at 1 µM.
The test system of experiment [4] is Mast/stem cell growth factor receptor Kit (Homo sapiens), P10721 [T670I]. To be noted: at 0.1 µM.
Experiment [5] has the same test system. To be noted: at 1 µM.
For experiment [6], the system named is Mast/stem cell growth factor receptor Kit (Homo sapiens), P10721 [V560G]. To be noted: at 0.1 µM.
Sequence of Mast/stem cell growth factor receptor Kit (Homo sapiens), P10721 [V560G] (P10721 whole entry V560G): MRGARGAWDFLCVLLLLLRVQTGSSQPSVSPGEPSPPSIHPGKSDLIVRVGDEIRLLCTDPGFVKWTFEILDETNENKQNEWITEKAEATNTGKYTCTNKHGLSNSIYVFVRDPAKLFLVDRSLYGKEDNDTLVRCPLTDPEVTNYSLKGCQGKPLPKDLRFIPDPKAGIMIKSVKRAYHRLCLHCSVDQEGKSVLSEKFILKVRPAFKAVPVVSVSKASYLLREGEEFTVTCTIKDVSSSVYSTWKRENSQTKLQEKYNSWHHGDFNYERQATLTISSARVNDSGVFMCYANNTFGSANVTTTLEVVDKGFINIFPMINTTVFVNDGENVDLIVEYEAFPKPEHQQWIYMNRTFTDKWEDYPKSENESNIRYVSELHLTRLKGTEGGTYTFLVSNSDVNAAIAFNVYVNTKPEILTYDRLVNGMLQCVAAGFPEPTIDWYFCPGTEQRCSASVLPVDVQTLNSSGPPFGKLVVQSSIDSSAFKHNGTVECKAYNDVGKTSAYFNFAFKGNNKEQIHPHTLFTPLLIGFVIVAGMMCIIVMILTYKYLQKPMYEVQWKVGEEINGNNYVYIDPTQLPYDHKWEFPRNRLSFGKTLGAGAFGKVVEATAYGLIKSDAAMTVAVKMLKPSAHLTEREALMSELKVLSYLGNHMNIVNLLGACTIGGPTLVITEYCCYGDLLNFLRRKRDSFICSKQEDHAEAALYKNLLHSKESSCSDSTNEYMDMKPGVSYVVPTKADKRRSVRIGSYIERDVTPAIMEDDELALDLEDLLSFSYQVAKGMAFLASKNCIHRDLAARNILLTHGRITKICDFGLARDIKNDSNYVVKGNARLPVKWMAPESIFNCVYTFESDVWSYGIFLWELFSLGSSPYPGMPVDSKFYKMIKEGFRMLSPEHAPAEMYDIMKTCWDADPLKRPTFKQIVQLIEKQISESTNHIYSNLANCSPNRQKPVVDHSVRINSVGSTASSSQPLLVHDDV
The test system is the same in experiment [7]. To be noted: at 1 µM.
Experiment [8] deals with Tyrosine-protein kinase Lck (Homo sapiens) (UniProt P06239). To be noted: at 0.1 µM.
Sequence of Tyrosine-protein kinase Lck (Homo sapiens) (P06239 2-509 limits assumed): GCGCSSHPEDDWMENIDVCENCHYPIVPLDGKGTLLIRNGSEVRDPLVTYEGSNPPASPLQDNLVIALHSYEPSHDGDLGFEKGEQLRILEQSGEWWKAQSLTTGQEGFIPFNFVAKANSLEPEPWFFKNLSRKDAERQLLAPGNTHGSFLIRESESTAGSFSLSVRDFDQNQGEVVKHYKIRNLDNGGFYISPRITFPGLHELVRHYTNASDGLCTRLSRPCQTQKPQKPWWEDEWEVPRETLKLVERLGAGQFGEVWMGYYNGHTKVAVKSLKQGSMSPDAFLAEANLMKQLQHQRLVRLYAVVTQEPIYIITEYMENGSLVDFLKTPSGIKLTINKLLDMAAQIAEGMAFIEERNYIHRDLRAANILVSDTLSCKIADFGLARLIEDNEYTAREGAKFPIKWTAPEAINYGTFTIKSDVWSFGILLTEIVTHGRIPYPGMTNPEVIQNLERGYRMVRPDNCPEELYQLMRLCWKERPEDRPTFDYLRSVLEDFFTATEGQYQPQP
For experiment [9] the target is unchanged. The settings on record: at 1 µM.
The target in experiment [10] is Leukocyte tyrosine kinase receptor (Homo sapiens) (UniProt P29376). The settings on record: at 0.1 µM.
Sequence of Leukocyte tyrosine kinase receptor (Homo sapiens) (P29376 whole entry): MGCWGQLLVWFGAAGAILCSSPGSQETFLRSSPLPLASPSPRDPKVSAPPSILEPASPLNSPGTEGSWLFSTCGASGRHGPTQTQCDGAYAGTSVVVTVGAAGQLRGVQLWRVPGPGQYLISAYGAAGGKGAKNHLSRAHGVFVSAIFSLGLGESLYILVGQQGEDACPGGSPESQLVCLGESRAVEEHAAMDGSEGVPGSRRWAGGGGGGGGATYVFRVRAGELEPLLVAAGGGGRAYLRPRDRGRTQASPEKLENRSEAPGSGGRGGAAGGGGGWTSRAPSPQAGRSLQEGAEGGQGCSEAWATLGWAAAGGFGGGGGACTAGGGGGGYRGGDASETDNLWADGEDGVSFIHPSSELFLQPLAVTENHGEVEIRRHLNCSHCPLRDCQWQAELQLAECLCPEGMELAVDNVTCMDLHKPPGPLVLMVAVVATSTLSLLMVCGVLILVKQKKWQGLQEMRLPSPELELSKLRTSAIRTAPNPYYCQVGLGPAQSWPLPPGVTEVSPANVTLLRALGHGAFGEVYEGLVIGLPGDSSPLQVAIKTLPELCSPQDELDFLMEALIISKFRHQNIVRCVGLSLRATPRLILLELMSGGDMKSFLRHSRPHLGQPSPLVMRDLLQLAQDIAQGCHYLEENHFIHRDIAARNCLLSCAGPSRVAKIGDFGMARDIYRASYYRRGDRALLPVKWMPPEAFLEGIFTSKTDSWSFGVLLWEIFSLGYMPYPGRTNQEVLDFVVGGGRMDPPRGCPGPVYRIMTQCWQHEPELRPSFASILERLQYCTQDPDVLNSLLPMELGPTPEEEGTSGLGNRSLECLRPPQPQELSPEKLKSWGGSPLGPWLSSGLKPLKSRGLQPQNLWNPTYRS
The target is the same in experiment [11]. The settings on record: at 1 µM.
The target of experiment [12] is Tyrosine-protein kinase Lyn (Homo sapiens) (UniProt P07948). To be noted: at 0.1 µM.
Sequence of Tyrosine-protein kinase Lyn (Homo sapiens) (P07948 2-512 limits assumed): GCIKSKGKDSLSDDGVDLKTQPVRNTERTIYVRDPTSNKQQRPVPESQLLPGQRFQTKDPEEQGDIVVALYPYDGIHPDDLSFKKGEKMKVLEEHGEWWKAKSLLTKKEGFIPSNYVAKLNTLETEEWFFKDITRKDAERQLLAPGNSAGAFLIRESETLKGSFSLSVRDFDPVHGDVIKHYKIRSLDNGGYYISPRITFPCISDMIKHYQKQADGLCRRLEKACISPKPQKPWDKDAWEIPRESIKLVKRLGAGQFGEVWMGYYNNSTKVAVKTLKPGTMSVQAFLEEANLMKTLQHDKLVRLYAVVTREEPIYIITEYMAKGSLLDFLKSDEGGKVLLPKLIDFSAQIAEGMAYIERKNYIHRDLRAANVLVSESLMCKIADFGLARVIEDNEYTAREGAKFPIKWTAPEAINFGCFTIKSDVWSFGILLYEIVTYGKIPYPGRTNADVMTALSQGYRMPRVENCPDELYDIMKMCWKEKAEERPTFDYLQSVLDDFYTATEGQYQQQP
The target is the same in experiment [13]. To be noted: at 1 µM.
The target is the same in experiment [14]. To be noted: at 0.1 µM. The source holds these as a separate data set.
Experiment [15] has the same target. To be noted: at 1 µM. The source holds these as a separate data set.
The target of experiment [16] is T1, Tyrosine-protein kinase Mer (Homo sapiens) (UniProt Q12866).
T1 sequence (whole entry): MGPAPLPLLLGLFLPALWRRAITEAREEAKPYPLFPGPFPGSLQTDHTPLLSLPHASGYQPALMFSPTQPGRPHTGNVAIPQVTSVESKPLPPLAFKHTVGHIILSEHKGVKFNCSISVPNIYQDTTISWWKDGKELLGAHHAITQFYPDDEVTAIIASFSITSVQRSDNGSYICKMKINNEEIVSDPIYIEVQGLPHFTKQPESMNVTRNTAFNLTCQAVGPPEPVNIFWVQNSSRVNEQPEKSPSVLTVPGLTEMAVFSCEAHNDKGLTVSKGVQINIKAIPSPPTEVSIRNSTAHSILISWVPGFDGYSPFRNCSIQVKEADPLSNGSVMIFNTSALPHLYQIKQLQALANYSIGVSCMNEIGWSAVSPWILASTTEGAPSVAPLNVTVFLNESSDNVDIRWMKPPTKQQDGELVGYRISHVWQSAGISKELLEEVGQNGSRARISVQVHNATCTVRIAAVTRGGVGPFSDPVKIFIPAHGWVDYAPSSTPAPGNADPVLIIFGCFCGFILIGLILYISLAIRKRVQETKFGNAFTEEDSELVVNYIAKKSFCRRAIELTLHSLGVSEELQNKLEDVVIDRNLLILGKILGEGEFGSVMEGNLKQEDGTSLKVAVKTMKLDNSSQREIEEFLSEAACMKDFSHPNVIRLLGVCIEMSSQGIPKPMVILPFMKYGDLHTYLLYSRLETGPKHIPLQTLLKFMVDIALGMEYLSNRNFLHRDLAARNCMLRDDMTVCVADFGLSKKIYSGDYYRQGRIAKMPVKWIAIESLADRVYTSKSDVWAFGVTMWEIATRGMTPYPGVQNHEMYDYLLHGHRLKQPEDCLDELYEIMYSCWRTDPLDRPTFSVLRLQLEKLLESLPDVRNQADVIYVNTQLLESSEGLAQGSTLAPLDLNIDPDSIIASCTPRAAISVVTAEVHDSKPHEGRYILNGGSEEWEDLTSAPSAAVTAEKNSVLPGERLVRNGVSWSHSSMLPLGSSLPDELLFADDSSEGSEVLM
The settings on record: at 0.1 µM.

Experiment [17] addresses T1, Tyrosine-protein kinase Mer (Homo sapiens). To be noted: at 1 µM.
Experiment [18] deals with Hepatocyte growth factor receptor (Homo sapiens) (UniProt P08581). The settings on record: at 0.1 µM.
Sequence of Hepatocyte growth factor receptor (Homo sapiens) (P08581 whole entry): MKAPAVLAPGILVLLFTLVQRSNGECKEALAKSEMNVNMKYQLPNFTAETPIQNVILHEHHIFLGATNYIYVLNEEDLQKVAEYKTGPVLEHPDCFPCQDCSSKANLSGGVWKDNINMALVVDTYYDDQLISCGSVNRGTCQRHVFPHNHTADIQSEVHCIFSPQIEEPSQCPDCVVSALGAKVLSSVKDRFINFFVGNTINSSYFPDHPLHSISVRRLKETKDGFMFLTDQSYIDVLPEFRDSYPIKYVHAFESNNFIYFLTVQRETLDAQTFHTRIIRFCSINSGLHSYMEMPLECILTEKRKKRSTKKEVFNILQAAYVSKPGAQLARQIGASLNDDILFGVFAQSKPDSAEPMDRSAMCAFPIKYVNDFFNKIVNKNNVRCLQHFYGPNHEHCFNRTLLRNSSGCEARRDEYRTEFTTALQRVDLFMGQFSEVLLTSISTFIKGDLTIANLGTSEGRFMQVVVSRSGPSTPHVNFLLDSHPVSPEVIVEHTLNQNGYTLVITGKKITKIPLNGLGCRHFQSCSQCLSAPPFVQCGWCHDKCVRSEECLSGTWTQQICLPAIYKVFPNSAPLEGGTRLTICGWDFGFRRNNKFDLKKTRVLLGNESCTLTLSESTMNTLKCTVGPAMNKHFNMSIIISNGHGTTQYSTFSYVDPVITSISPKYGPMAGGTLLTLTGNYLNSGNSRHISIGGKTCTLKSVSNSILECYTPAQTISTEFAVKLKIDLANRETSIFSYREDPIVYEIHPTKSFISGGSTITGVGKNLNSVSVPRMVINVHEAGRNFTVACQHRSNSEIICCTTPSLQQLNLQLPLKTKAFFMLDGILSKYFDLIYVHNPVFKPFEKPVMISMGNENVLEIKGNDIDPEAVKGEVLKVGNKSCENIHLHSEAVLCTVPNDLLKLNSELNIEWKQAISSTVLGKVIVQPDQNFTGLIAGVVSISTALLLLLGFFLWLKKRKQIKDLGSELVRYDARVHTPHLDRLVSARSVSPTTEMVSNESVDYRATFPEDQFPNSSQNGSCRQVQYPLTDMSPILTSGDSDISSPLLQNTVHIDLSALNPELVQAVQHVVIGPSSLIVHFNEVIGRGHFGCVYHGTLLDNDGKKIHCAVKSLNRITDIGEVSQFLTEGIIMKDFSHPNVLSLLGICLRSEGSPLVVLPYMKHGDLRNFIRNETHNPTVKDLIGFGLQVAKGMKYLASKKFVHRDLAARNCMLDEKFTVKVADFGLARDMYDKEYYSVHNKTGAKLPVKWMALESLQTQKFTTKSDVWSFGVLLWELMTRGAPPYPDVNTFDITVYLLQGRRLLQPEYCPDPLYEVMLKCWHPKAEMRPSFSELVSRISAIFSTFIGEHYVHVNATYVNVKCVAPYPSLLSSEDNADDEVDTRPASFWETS
The target is the same in experiment [19]. The settings on record: at 1 µM.
Experiment [20] concerns the target T2, Muscle, skeletal receptor tyrosine-protein kinase (Homo sapiens) (UniProt O15146).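 Note: values are mean inhibition of MuSK from the GSK PKIS kinase screening panel.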
T2 sequence (whole entry): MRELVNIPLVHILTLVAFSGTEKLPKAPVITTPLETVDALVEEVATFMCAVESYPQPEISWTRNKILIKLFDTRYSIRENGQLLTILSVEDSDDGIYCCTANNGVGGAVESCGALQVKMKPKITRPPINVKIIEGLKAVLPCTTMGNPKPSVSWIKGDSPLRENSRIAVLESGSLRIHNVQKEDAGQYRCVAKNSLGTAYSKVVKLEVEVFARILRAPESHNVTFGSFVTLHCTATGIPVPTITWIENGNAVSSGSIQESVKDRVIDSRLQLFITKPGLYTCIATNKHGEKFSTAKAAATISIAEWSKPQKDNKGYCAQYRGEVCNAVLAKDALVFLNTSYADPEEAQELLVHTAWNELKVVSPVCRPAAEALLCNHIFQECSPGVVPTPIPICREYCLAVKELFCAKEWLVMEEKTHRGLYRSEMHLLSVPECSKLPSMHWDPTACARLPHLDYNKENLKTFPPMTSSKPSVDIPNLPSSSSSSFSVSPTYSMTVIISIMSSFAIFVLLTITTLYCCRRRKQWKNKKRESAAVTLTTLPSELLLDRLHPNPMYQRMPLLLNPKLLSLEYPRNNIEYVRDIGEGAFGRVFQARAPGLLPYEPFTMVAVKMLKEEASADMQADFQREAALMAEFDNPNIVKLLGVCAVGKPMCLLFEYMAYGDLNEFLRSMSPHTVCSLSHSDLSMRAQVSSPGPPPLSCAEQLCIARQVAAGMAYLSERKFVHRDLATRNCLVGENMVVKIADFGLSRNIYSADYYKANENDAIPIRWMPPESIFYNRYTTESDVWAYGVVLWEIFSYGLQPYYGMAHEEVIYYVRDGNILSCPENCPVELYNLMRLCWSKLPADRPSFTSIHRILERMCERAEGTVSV
The settings on record: at 0.1 µM.

This is an account of results in ChEMBL document CHEMBL1961873, “Compounds: GSK PKIS; Assays: Nanosyn kinase panel” (2012).

Usually inhibition stands for the relative decrease from the control value, in per cent.

Structures are written as SMILES.

Sequence of Mast/stem cell growth factor receptor Kit (Homo sapiens) (P10721 whole entry): as the sequence (P10721 whole entry V560G) above, with G560V counted along it
Sequence of Mast/stem cell growth factor receptor Kit (Homo sapiens), P10721 [T670I] (P10721 whole entry T670I): as the sequence (P10721 whole entry V560G) above, with G560V, T670I counted along it
Sequence of Mast/stem cell growth factor receptor Kit (Homo sapiens), P10721 [D816V] (P10721 whole entry D816V): as the sequence (P10721 whole entry V560G) above, with G560V, D816V counted along it

For the molecule `Nc1nccc(-c2c(-c3ccc(F)cc3)ncn2C2CCC(O)CC2)n1` (stereo not given), the inhibition in [1] was 17.1%; in [2], -2.57%; in experiment [3] it was 1.44%; in experiment [4] it was -0.22%; in experiment [5], -0.69%; in experiment [6] it was 1.44%. Also, the inhibition is 5.14% in experiment [7]; 3.6% in experiment [8]; 29.2% in experiment [9]; -1.37% in [10]; 0.8% in [11]; 3.13% in experiment [12]. In addition, the inhibition in experiment [13] stood at 23.6%; in experiment [14], 1.4%; in experiment [15] it was 18%; in [16] it was 1.22%; in experiment [17], 7.13%; in [18], 0.14%. Moreover, the inhibition in experiment [19] worked out at 3.65%; in [20], 0.79%.

On to `NCc1ccc(-n2c(-c3nonc3N)nc3cnccc32)cc1`, for which the inhibition was 10.8% in [1]; 4.7% in [2]; 2.04% in experiment [3]; 4.14% in experiment [4]; 5.42% in experiment [5]; -2.06% in experiment [6]. Also, the inhibition in experiment [7] is 2.07%; in experiment [8] it was 3.81%; in [9] it was 4.5%; in experiment [10], 5.22%; in experiment [11], 5.03%; in [12] it was 6.22%. Further, the inhibition is 5.56% in experiment [13]; 4.38% in [14]; 2.34% in [15]; 1.5% in [16]; 5.54% in experiment [17]; 5.16% in [18]. Also, the inhibition in experiment [19] came out at 9.91%; in experiment [20], 6.42%.

Regarding `O=C1Nc2ccc(I)cc2C1=Cc1cc(Br)c(O)c(Br)c1`, the inhibition in experiment [1] is 18.4%; in [2], 2.74%; in [3], 2.13%; in experiment [4], -0.52%; in experiment [5], 4.39%; in experiment [6] it was -4.29%. Further, the inhibition was -1.08% in [7]; 3.11% in experiment [8]; 3.54% in [9]; 4.82% in experiment [10]; 9.99% in [11]; 4.2% in experiment [12]. The inhibition in [13] is 7.49%; in experiment [14], 2.6%; in experiment [15], 4.55%; in experiment [16], 2.32%; in [17], 2.36%; in [18], 1.23%. Further, the inhibition stood at 4.15% in experiment [19] and 1.59% in experiment [20].

`C[C@@H](Oc1cc(-n2cnc3ccc(OCC4CCN(C)CC4)cc32)sc1C(N)=O)c1ccccc1Cl`: the inhibition in [1] is 8.33%; in experiment [2] it was 5.13%; in experiment [3] it was 8.23%; in experiment [4] it was 0.47%; in experiment [5], 5.37%; in experiment [6], -4.48%. For the same molecule, the inhibition in experiment [7] was 0.38%; in experiment [8], 7.42%; in experiment [9], 29.8%; in experiment [10], 4.38%; in [11], 10.3%; in experiment [12], 5.95%. Also, the inhibition in [13] turned out to be 17.7%; in experiment [14] it was 4.21%; in [15] it was 13.8%; in experiment [16], 1.86%; in [17] it was 5.73%; in experiment [18], 2.19%. In addition, the inhibition in experiment [19] worked out at 9.62%; in [20], 41.5%.

Consider `NC(=O)c1cc(-c2ccc(F)cc2)cc(-c2ccncc2)c1N`, for which the inhibition is 46.7% in experiment [1]; 2.24% in experiment [2]; 4.8% in experiment [3]; 4.07% in experiment [4]; 8.15% in experiment [5]; -2.86% in [6]. Besides, the inhibition in [7] is 1.74%; in [8], 2.03%; in experiment [9], 7.42%; in experiment [10] it was 3.88%; in experiment [11], 2.67%; in experiment [12], 7.55%. The inhibition is 9% in [13]; 5% in experiment [14]; 5.99% in [15]; 1.16% in experiment [16]; 0.38% in [17]; 3.9% in experiment [18]. The inhibition in experiment [19] turned out to be 8.57%; in [20], 3.05%.

For `CCS(=O)(=O)c1ccc(OC)c(Nc2ncc(-c3ccccc3Cl)o2)c1`, the inhibition came out at 85.2% in experiment [1]; 0.9% in experiment [2]; 0.58% in [3]; 0.14% in experiment [4]; 24.3% in experiment [5]; 3.4% in experiment [6]. For the same molecule, the inhibition in [7] was 8.88%; in [8] it was 4.24%; in [9], 10.2%; in experiment [10], 1.67%; in experiment [11] it was 0.98%; in experiment [12], 3.85%. Further, the inhibition is 18.6% in [13]; 3.61% in experiment [14]; 14.8% in experiment [15]; -0.83% in [16]; 9.17% in experiment [17]; 0.15% in experiment [18]. Besides, the inhibition in experiment [19] is 3.68%; in experiment [20], 4.75%.
